# Hits are enriched below; roughly 7% of the tested compounds scored in any of these assays.
# KAT2A inh – blocks human GCN5L2 histone acetyltransferase; Potency, µM (top dose mostly 58.9 µM), actives largely listed as inhibitors; AID 504327; actives 0.21% (n = 390,000); GCN5L2 HAT assay, ThioGlo1 CoA-SH fluorescence
# Target sequence (Q92830 whole entry, looked up): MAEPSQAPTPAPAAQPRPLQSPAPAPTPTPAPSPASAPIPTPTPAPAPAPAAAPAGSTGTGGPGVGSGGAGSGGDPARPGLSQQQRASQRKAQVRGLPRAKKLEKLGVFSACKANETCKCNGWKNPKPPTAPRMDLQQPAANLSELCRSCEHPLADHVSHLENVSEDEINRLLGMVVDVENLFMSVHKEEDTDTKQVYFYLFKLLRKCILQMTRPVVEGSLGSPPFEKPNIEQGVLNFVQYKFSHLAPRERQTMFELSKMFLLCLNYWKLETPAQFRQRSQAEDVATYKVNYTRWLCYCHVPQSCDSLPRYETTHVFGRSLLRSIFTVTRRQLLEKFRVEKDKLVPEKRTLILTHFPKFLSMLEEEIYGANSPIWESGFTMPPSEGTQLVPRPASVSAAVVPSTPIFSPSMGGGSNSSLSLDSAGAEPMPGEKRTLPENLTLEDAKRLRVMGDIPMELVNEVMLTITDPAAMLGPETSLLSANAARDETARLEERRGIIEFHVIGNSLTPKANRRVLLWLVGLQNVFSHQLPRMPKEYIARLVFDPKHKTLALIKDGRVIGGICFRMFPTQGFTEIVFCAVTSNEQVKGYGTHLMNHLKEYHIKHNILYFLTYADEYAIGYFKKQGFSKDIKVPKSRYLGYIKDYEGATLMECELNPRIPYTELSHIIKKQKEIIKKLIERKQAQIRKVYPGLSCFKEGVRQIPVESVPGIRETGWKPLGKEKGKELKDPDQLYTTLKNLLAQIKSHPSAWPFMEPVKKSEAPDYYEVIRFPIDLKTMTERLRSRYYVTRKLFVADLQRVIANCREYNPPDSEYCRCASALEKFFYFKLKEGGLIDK
#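 Preincubate 20nM GCN5L2 with compound 15 min, RT → add 50uM ThioGlo1 + 75uM H3(1-25) + 70uM acetyl-CoA → read fluorescence 0 and 20 min. Primary qHTS; fluorescent artifacts likely.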
# BAZ2B inh – BAZ2B (human) inhibition; Potency, µM (top dose mostly 114 µM), hits mostly inhibitors; AID 504333; Q9UIF8; AlphaScreen BAZ2B-H3K14Ac peptide displacement; actives 4.4% (n = 360,000); also: nearly all actives have a fitted effect of over 60% in size
#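 Complex of BAZ2B and biotin-H3K14Ac (50 nM apiece) forms over 30 min at RT, then faces library compounds up to 110 uM for another 30 min; AlphaScreen beads added, 20 min dark incubation, luminescence read.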
# HP1b binding inh – blocks HP1-beta chromodomain binding to methylated histone tails; AID 540317; actives 0.56% (n = 390,000); Potency, µM (highest dose often 114 µM), actives largely listed as inhibitors; AlphaScreen HP1-beta / biotin-H3K9me3 peptide binding; P83916; also: nearly all actives have a fitted effect of over 70% in size
#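 AlphaScreen: HP1-beta (50 nM) preformed 30 min with biotin-H3(1-18)K9me3 peptide (50 nM) in PBS pH 7.4, 0.01% Tween-20. Compound added for 30 min at RT, then streptavidin donor/nickel chelate acceptor beads (10 ug/mL) for 30 min.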
# PLK1 PBD inh – inhibitors of human PLK1 polo-box domain binding; actives 2.8% (n = 360,000); Potency, µM, most hits filed as inhibitors; Plk1 PBD binding of FITC phosphopeptide, fluorescence polarization; P53350; also: series mostly up to about 57 µM; nearly all actives have a fitted effect of over 65% in size
# PI5P4Ka inh – PI5P4K alpha (human) kinase inhibition | actives 1.2% (n = 330,000) | max response, % | PI5P4Kalpha enzyme, ADP-Glo luminescence, 60 min; active compounds read low | P48426; active = max response of -50% or lower; inconclusive = between -30% and -50%; inactive = -30% or higher; also: value at the top dose of about 77 µM
#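 qHTS, 1536-well: enzyme/substrate mix, compound by pin tool, 5 microM ATP final; RT 60 min; ADP-Glo reagents 1 (45 min) then 2 (30 min); luminescence.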
# JMJD2A Tudor – blocks the human JMJD2A Tudor domain; actives 4.4% (n = 390,000); Potency, µM (highest dose often 114 µM), actives largely listed as inhibitors; O75164; AlphaScreen JMJD2A-Tudor / H3K4me3 peptide binding; also: nearly all actives have a fitted effect of over 50% in size
# A number is an active result; 0 = inactive; ? = inconclusive; - = no result shown; [ ] = another dose, or the depositor's remark. Unless noted, calls follow the shape of the dose curve; as a rule, active = well fitted curve in the direction sought with a large enough effect; inconclusive = small, poorly fitted or top-dose-only effect, or another doubt; inactive = no such curve, though single readings can be large; an effect the other way counts as inactive or inconclusive.
SMILES,KAT2A inh,BAZ2B inh,HP1b binding inh,PLK1 PBD inh,PI5P4Ka inh,JMJD2A Tudor
CCC(=O)c1ccc(OCCSc2ncccn2)cc1,0,0,0,27µM,0,0[11.4 µM]
CCS(=O)(=O)N1CCN(c2cc3c(cc2[N+](=O)[O-])n(C)c(=O)n3C)CC1,0,56.2µM,0,?,0,0
CCNC(=S)NNc1nnc(-c2ccccc2)c(-c2ccccc2)n1,0,0,0,0,0,0
O=C1Nc2ccccc2SC1c1ccccc1 (stereo unspecified),0,0,0,0,0,0
CCN1CCC(N(Cc2ccc(F)cc2)C(=O)Nc2cccc(C(F)(F)F)c2)CC1,0,0,0,-,-,0
CN=c1c([N+](=O)[O-])nn(-c2ccc3c(c2)OCCO3)n1O,0,0,0,24µM,0,0[11.4 µM]
Cc1ccc(C)c(OCc2cc(C(=O)N3CC[C@H](O)C3)no2)c1,0,0,0,0,0,0
C/C(=N/NC(=O)c1ccccn1)c1c[nH]c2ccccc12,0,50µM,0,0,0,0
O=C(CC1SC(N2CCCC2)=NC1=O)Nc1ccc(C(=O)Nc2ncccc2O)cc1 (stereo unspecified),0,?,0,0,0,?
COc1ccc(OC)c(CN2CCN(C(=O)CNC(=O)c3ccccc3F)CC2)c1,0,-,0,0,0,0
CCc1cccc(CC)c1N1C(=O)CSCC1=O,-,-,-,0,0,-
c1ccc(-c2c(-c3ccccc3)n(Cc3ccco3)c3ncnc(NCCCn4ccnc4)c23)cc1,0,32µM,?,?,0,45µM
CN(C)Cc1c(C(=O)N/N=C/c2ccco2)nnn1-c1nonc1N,0,0,0,0,0,0
Cc1ccc(NS(=O)(=O)c2cc(C(=O)O)ccc2Cl)c(C)c1,0,0,0,0,0,0
Cc1c2cnn(CC(=O)N3CCCCC3)c(=O)c2c(C)n1Cc1ccc(Cl)cc1,0,0,0,-,-,0
O=C(COC(=O)CNC(=O)c1ccccc1)NC1CCCC1,0,0,0,0,0,0
Cc1noc(C)c1C(=O)N1CCC1(C)C(=O)NS(=O)(=O)c1ccc(Cl)cc1 (stereo unspecified),-,-,-,0,0,-
O=C(c1ccc(N2CCOCC2)nc1)N1CCOCC1,0,0,0,0,-,0
COc1ccc(C2Nc3ccccc3C(=O)N2Cc2ccccc2)cc1COc1ccc(NC(=O)c2ccccc2)cc1 (stereo unspecified),-,-,-,-,-,0
COc1ccc(S(=O)(=O)N2CCCCC2)cc1,0,0,0,0,0,0
CC[n+]1cc(-c2ccccc2)nc(N2CCOCC2)n1,0,0,0,0,-,31.6µM
CSc1nnc(-c2ccco2)c(-c2ccco2)n1,?,20µM,?,27µM,?,0[11.4 µM]
O=c1c2c3nc4ccccc4nc3n(Cc3ccccc3)c2ncn1Cc1ccco1,?,50µM,0,0,-68,0
CN(Cc1ccn[nH]1)C(=O)C1CCC(=O)N(Cc2cccc(C(F)(F)F)c2)C1 (stereo unspecified),0,0,0,0,0,0
Cc1cc(NC(=O)c2sc(Nc3ccc(F)c(Cl)c3)nc2N)no1,0,0,0,0,?,0
SMILES,KAT2A inh,BAZ2B inh,HP1b binding inh,PLK1 PBD inh,PI5P4Ka inh,JMJD2A Tudor
FC(F)(F)c1cnc(-c2cnc(-c3cccnc3)nc2)c(Cl)c1,0,0,0,24µM,0,?
CC1=NN(c2ccccc2)C(=O)/C1=C\c1cn(-c2ccccc2)nc1C,0,-,8.91µM,0,0,?
O=C(Cn1ccc(=O)[nH]c1=O)NCCO,0,0,0,0,0,0
O=C(COC(=O)c1ccccc1)NCc1ccco1,0,50.1µM,0,0,?,?
COc1ccc(-c2cn3nc(SCC(=O)Nc4ccccc4F)ccc3n2)cc1,0,0,0,-,-,0
CCCCCCC(=O)Nc1nc(C)c(-c2csc(Nc3cc(OC)ccc3OC)n2)s1,0,?,0,0,0,50.1µM
CCc1nc(NCc2ccco2)c2oc3ccccc3c2n1,0,79.4µM,0,0,0,0
COc1ccc(C2c3ccsc3CCN2C(=O)C(C)(C)C)cc1 (stereo unspecified),0,0,0,0,0,0
C#CCOCCOCCOCCNc1nc(N2CCN(C(=O)[C@H](CCCN=C(N)N)n3cc(C(N)[C@@H](C)CC)nn3)CC2)nc(N2CCN(C(=O)[C@H](CCC(=O)O)n3cc([C@@H](N)CC(N)=O)nn3)CC2)n1 (stereo partly specified),0,-,0,0,0,50.1µM
NNC(=O)c1sc2nc(N3CCOCC3)c3c(c2c1N)CCCC3,0,0,0,0,0,0
O=C(C1CC1)N(Cc1nc2ccccc2c(=O)[nH]1)Cc1cccs1,0,0,0,15µM,?,0[11.4 µM]
O=S(=O)(c1ccccc1)N1CCNCC1,-,-,0,0,0,0
CSc1ncc2c(n1)-c1ccccc1N(Cc1ccccc1)S2(=O)=O,0,0,0,-,-,0
NCCOc1ccccc1-c1ccccc1,0,0,0,0,0,0
COCCOC(=O)c1[nH]c2c(c1C)C(=O)C(C(=O)OC)C(C)C2 (stereo unspecified),0,0,0,0,0,0
COc1ccccc1CN1CCC2(CC1)CCN(C(C)=O)CC2,0,-,-,-,-,-
Cc1nn(-c2ccccc2)c2c1C(c1ccco1)C(C#N)=C(N)O2 (stereo unspecified),0,39.8µM,0,26.7µM,0,63.1µM
CCn1nc(NC(=O)c2ccccn2)c2cc3cc(C)ccc3nc21,0,0,0,24µM,0,0[11.4 µM]
Cc1ccc(-c2nn(-c3ccccc3)cc2C2CC(c3cccs3)=NN2C(=O)CCCC(=O)O)cc1 (stereo unspecified),0,79µM,0,0,-,71µM
O=c1[nH]c(C2CCN(S(=O)(=O)c3ccccc3)CC2)nc2c1nnn2Cc1ccccc1,0,0,0,24µM,0,50µM
Cc1cc(NC(=O)c2ccccc2F)ncc1NC(=O)c1cccs1,0,0,0,8.4µM,?,?
CN(C)S(=O)(=O)c1ccc(Cl)c(NC(=O)CN2CCCCCC2)c1,0,0,0,0,0,0
COc1cccc(NC(=O)C(=O)NCCc2csc(-c3ccc(C)cc3)n2)c1,0,0,0,-,-,0
C[C@@H]1CN([C@@H](C)CO)C(=O)CCCn2nncc2CO[C@@H]1CN(C)S(=O)(=O)c1ccccc1C#N,-,-,-,0,0,-
COc1cc(C)ccc1OCCON1C(=O)CCC1=O,0,0,0,0,0,0
CN=C1S/C(=C\c2ccc(O)c(Br)c2)C(=O)N1C,0,0,0,0,-78.7,0
O=C(NCc1ccc(F)cc1)c1noc2c1CCCC2,0,0,0,0,-,0
CCOC(=O)C(=O)Nc1cc([N+](=O)[O-])ccc1C,0,0,0,0,0,0
Nc1c(O)cccc1C(=O)O,-,-,0,0,0,56µM

# Assay outcomes deposited in PubChem by National Center for Advancing Translational Sciences (NCATS).
